Measurements from the antibiotic and cytotoxicity screens of Wong et al. (2023).
Out of some 39,000 compounds screened, about 1,500 (3.8%) were called active. This is one part of a sample in which actives are shown more often than they occur.

The compounds below were run on HSkMC (human skeletal muscle cells) (assay: cytotoxicity call (relative viability < 0.9)). Settings: 10 µM.
With `COc1ccc(NC(=O)Nc2ccc3c(c2)C(=O)N([C@H](C)CO)C[C@H](C)[C@@H](CN(C)Cc2ccc(C(F)(F)F)cc2)OCCCC[C@@H](C)O3)cc1` the cytotoxicity call was “inactive”. In the case of `C[C@@H]1CCCCO[C@H](CN(C)Cc2ccc(Cl)c(Cl)c2)[C@H](C)CN([C@@H](C)CO)C(=O)c2cc(NC(=O)Cc3ccccc3)ccc2O1`, the cytotoxicity call is reported as “inactive”. For `C[C@@H]1CN([C@H](C)CO)C(=O)c2cc(NC(=O)Nc3ccc(F)cc3)ccc2O[C@@H]1CN(C)Cc1ccc(Cl)c(Cl)c1`, the cytotoxicity call was “inactive”. `C[C@@H]1CCCCO[C@H](CN(C)C(=O)Nc2cccc3ccccc23)[C@H](C)CN([C@H](C)CO)C(=O)c2cc(NS(=O)(=O)c3cn(C)cn3)ccc2O1` was tested, and the cytotoxicity call was “active”. For `COc1ccc2c3c(n(c2c1)C)[C@H](CO)N(C[C@]13CN(C1)C(=O)CN(C)C)C(=O)CN(C)C`, the cytotoxicity call was “inactive”. For `C[C@H](CO)N1C[C@H](C)[C@H](CN(C)Cc2ccc(Cl)c(Cl)c2)Oc2c(NC(=O)Nc3ccc(C(F)(F)F)cc3)cccc2C1=O`, the cytotoxicity call was “inactive”. For `Cc1noc(C)c1S(=O)(=O)Nc1ccc2c(c1)CC(=O)N([C@H](C)CO)C[C@H](C)[C@@H](CN(C)S(C)(=O)=O)O2`, the cytotoxicity call was “inactive”. For `C[C@@H]1CN([C@H](C)CO)S(=O)(=O)c2ccc(C#CC3CCCC3)cc2O[C@H]1CN(C)C(=O)Cc1ccncc1`, the cytotoxicity call was “inactive”. `C[C@H](CO)N1C[C@H](C)[C@H](CN(C)CC2CCOCC2)Oc2cc(C#Cc3ccccc3F)ccc2S1(=O)=O` was tested, and the cytotoxicity call was “inactive”. In the case of `C[C@@H]1CN([C@@H](C)CO)C(=O)Cc2cc(NC(=O)Cn3cnnn3)ccc2O[C@@H]1CN(C)Cc1ccncc1`, the cytotoxicity call is reported as “inactive”. `C[C@H](CO)N1C[C@H](C)[C@@H](CN(C)Cc2ccc(Cl)c(Cl)c2)Oc2ccc(NC(=O)Nc3ccccc3)cc2C1=O` was tested, and the cytotoxicity call was “inactive”. `COc1ccc2c3c([nH]c2c1)[C@@H](CO)N(C[C@]13CN(C1)S(=O)(=O)C)C(=O)C1CCOCC1` was tested, and the cytotoxicity call was “inactive”. For `COc1ccc(CN(C)C[C@H]2Oc3ccc(NC(=O)Nc4ccc(C(F)(F)F)cc4)cc3C(=O)N([C@@H](C)CO)C[C@@H]2C)cc1`, the cytotoxicity call was “active”. For `CC(=O)N1CCN(C(=O)Cc2ccc(S(C)(=O)=O)cc2)C[C@@H](O)C1`, the cytotoxicity call was “inactive”. `C[C@@H]1CCCCO[C@@H](CN(C)Cc2ccc(Cl)c(Cl)c2)[C@@H](C)CN([C@H](C)CO)C(=O)c2cc(NS(=O)(=O)c3ccc(Cl)cc3)ccc2O1` was tested, and the cytotoxicity call was “inactive”. For `CC(=O)n1cc([C@H]2C=C(C(=O)NCc3ccccc3)O[C@@H](OCc3ccc(CO)cc3)C2)c2ccccc21`, the cytotoxicity call was “inactive”. With `Cc1coc(C)c1C(=O)O[C@@H]1O[C@@H](C)[C@H](O)[C@@H](O)[C@H]1O` the cytotoxicity call was “active”. In the case of `COc1ccc(S(=O)(=O)N(C)C[C@@H]2OCCCC[C@H](C)Oc3ccc(NC(=O)Nc4ccc(C(F)(F)F)cc4)cc3C(=O)N([C@H](C)CO)C[C@@H]2C)cc1`, the cytotoxicity call is reported as “inactive”. In the case of `Cc1noc(C)c1NC(=O)N(C)C[C@H]1Oc2ccc(NS(=O)(=O)c3cccs3)cc2CC(=O)N([C@@H](C)CO)C[C@@H]1C`, the cytotoxicity call is reported as “inactive”. For `C[C@H](CO)N1C[C@H](C)[C@H](CN(C)Cc2ccc(C(F)(F)F)cc2)Oc2ccc(NC(=O)Nc3ccc(C(F)(F)F)cc3)cc2CC1=O`, the cytotoxicity call was “active”. With `Cc1ccc(NC(=O)c2ccc(CN3CCN(C)CC3)cc2)cc1Nc1nccc(-c2cccnc2)n1` the cytotoxicity call was “inactive”. With `COc1ccc(S(=O)(=O)Nc2ccc3c(c2)C(=O)N([C@@H](C)CO)C[C@H](C)[C@@H](CN(C)C(=O)Nc2ccc(C(F)(F)F)cc2)OCCCC[C@@H](C)O3)cc1` the cytotoxicity call was “inactive”. In the case of `COc1ccc(S(=O)(=O)Nc2cccc3c2O[C@@H](CN(C)S(=O)(=O)c2ccccc2)[C@@H](C)CN([C@H](C)CO)C3=O)cc1`, the cytotoxicity call is reported as “inactive”. `O=C(CCc1cn(CC(=O)N2CCC3(CC2)C(=O)NCN3c2ccccc2)nn1)NO` was tested, and the cytotoxicity call was “inactive”. `O=C(Nc1cc(Cl)cc(Cl)c1O)c1c(O)c(Cl)cc(Cl)c1Cl` was tested, and the cytotoxicity call was “inactive”. In the case of `COc1ccc(CN(C)C[C@H]2Oc3ccc(NC(=O)Nc4ccc(C(F)(F)F)cc4)cc3C(=O)N([C@H](C)CO)C[C@H]2C)cc1`, the cytotoxicity call is reported as “inactive”. In the case of `C[C@H]1CN([C@@H](C)CO)C(=O)Cc2cc(NC(=O)Nc3ccc(C(F)(F)F)cc3)ccc2O[C@H]1CN(C)C(=O)Nc1ccc(C(F)(F)F)cc1`, the cytotoxicity call is reported as “active”. In the case of `C[C@H](CO)N1C[C@H](C)[C@H](CN(C)Cc2ccc(C(=O)O)cc2)Oc2ccc(NC(=O)c3ccncc3)cc2C1=O`, the cytotoxicity call is reported as “inactive”. With `C[C@@H]1CN([C@@H](C)CO)C(=O)Cc2cc(NC(=O)Nc3ccccc3)ccc2O[C@@H]1CN(C)Cc1ccc(-c2ccccc2)cc1` the cytotoxicity call was “inactive”. With `CO[C@@H]1CN(C)C(=O)c2ccc(NC(=O)NC(C)C)cc2OC[C@@H](C)N(Cc2ccc(-c3ccccn3)cc2)C[C@@H]1C` the cytotoxicity call was “inactive”. For `COc1cccc(S(=O)(=O)Nc2ccc3c(c2)OC[C@@H](C)N(C(=O)Cc2cccnc2)C[C@H](C)[C@@H](OC)CN(C)C3=O)c1`, the cytotoxicity call was “inactive”. With `CC(C)NC(=O)N(C)C[C@@H]1Oc2ccc(NS(=O)(=O)c3ccc(F)cc3)cc2CC(=O)N([C@H](C)CO)C[C@@H]1C` the cytotoxicity call was “inactive”. For `C[C@H]1CN([C@@H](C)CO)C(=O)c2cccc(NC(=O)Nc3cccc4ccccc34)c2O[C@H]1CN(C)C(=O)Nc1ccccc1`, the cytotoxicity call was “inactive”. In the case of `C=CCC[C@H](Cc1ccc(F)cc1)C(=O)OC[C@@H](Cc1c[nH]c2ccccc12)NC(=O)[C@H](CC=C)CC(=O)N(CCO)Cc1ccccc1`, the cytotoxicity call is reported as “active”. For `COc1ccccc1C#Cc1cnc2c(c1)C(=O)N([C@@H](C)CO)C[C@@H](C)[C@H](CN(C)S(=O)(=O)c1cn(C)cn1)O2`, the cytotoxicity call was “inactive”. With `CCCN1C(C)=C(C(=O)OC)[C@@H](c2cccc([N+](=O)[O-])c2)C(C(=O)ON2CCC(c3ccccc3)(c3ccccc3)CC2)=C1C` the cytotoxicity call was “active”. `C[C@@H]1CN([C@@H](C)CO)C(=O)c2ccccc2-c2ccccc2CO[C@@H]1CN(C)Cc1cccc(C(F)(F)F)c1` was tested, and the cytotoxicity call was “active”. `O=C(OC[C@H]1O[C@@H](OC(=O)c2cc(O)c(O)c(O)c2)[C@H](OC(=O)c2cc(O)c(O)c(O)c2)[C@@H](OC(=O)c2cc(O)c(O)c(O)c2)[C@@H]1OC(=O)c1cc(O)c(O)c(O)c1)c1cc(O)c(O)c(O)c1` was tested, and the cytotoxicity call was “active”. With `COc1ccc(S(=O)(=O)N(C)C[C@@H]2OCCCC[C@H](C)Oc3ccc(NC(=O)Nc4c(C)noc4C)cc3C(=O)N([C@H](C)CO)C[C@H]2C)cc1` the cytotoxicity call was “inactive”. For `C[C@H](CO)N1C[C@H](C)[C@@H](CN(C)S(=O)(=O)c2cccs2)Oc2ccc(NS(=O)(=O)c3cccs3)cc2CC1=O`, the cytotoxicity call was “inactive”. In the case of `C[C@@H]1CN([C@@H](C)CO)S(=O)(=O)c2ccc(C#C[C@@H](C)O)cc2O[C@@H]1CN(C)C(=O)c1ccncc1`, the cytotoxicity call is reported as “inactive”. `COc1ccc2c(c1)C(=O)C(=O)N2` was tested, and the cytotoxicity call was “inactive”. For `C[C@@H]1CCCCO[C@@H](CN(C)Cc2ccc(C(F)(F)F)cc2)[C@H](C)CN([C@H](C)CO)C(=O)c2cc(NS(=O)(=O)c3ccc(Cl)cc3)ccc2O1`, the cytotoxicity call was “active”. For `C[C@H](CO)N1C[C@H](C)[C@@H](CN(C)C(=O)C2CCCCC2)OCCCC[C@H](C)Oc2ccc(NS(=O)(=O)c3ccc(Cl)cc3)cc2C1=O`, the cytotoxicity call was “inactive”. With `C[C@H](CO)N1C[C@H](C)[C@H](CN(C)S(C)(=O)=O)OCCCC[C@H](C)Oc2ccc(NC(=O)CCCN(C)C)cc2C1=O` the cytotoxicity call was “inactive”. `O=C(Cc1ccncc1)NCC[C@H]1CC[C@H](NC(=O)C2CCOCC2)[C@H](CO)O1` was tested, and the cytotoxicity call was “inactive”. With `C[C@H]1CCCCO[C@H](CN(C)Cc2ccc(Cl)c(Cl)c2)[C@@H](C)CN([C@@H](C)CO)C(=O)c2cc(NC(=O)c3ccccc3)ccc2O1` the cytotoxicity call was “active”. For `COc1ccc(NC(=O)Nc2ccc3c(c2)C(=O)N([C@@H](C)CO)C[C@@H](C)[C@H](CN(C)C(=O)Nc2cccc4ccccc24)O3)cc1`, the cytotoxicity call was “inactive”. `CCCCCS(=O)(=O)CCCCCCCCCCn1c(-c2ccc(O)cc2)c(C)c2cc(O)ccc21` was tested, and the cytotoxicity call was “active”. For `CC(=O)N1Cc2cc(C(=O)NCc3cccc(F)c3)nc(-c3cccc(C4=CCCCC4)c3)c2[C@@H]1CCO`, the cytotoxicity call was “inactive”. In the case of `C[C@H]1CCCCO[C@@H](CN(C)C(=O)C2CCCCC2)[C@@H](C)CN([C@@H](C)CO)C(=O)c2cc(NC(=O)c3ccccc3)ccc2O1`, the cytotoxicity call is reported as “inactive”. For `COC(=O)C1=C(C)NC(C)=C(C(=O)OCCCN2CCC(c3ccccc3)(c3ccccc3)CC2)[C@H]1c1cccc([N+](=O)[O-])c1`, the cytotoxicity call was “active”. With `C[C@H]1CN([C@@H](C)CO)C(=O)c2cccc(NC(=O)Nc3cccc4ccccc34)c2O[C@H]1CN(C)Cc1ccc(Oc2ccccc2)cc1` the cytotoxicity call was “inactive”. `C[C@H](CO)N1C[C@H](C)[C@@H](CN(C)Cc2ccc(Oc3ccccc3)cc2)Oc2ccc(NC(=O)Nc3cccc4ccccc34)cc2C1=O` was tested, and the cytotoxicity call was “inactive”. For `C[C@@H]1CCCCO[C@H](CN(C)C(=O)CCC(F)(F)F)[C@H](C)CN([C@H](C)CO)C(=O)c2cc(NC(=O)CCC(F)(F)F)ccc2O1`, the cytotoxicity call was “inactive”. In the case of `C[C@@H]1CN([C@H](C)CO)C(=O)c2cc(C#CC3(O)CCCC3)cnc2O[C@H]1CN(C)C(=O)Cc1ccccc1`, the cytotoxicity call is reported as “inactive”. With `CC(C)C[C@H](NC(=O)[C@@H](Cc1c[nH]c2ccccc12)NC(=O)[C@H](Cc1ccc(O)cc1)NC(=O)[C@H](CO)NC(=O)[C@H](Cc1c[nH]c2ccccc12)NC(=O)[C@H](Cc1cnc[nH]1)NC(=O)[C@@H]1CCC(=O)N1)C(=O)N[C@@H](CCCNC(=N)N)C(=O)N1CCC[C@H]1C(=O)NCC(N)=O` the cytotoxicity call was “inactive”. `C[C@H](CO)N1C[C@H](C)[C@H](CN(C)C(=O)Nc2cccc3ccccc23)OCc2cnnn2CCCC1=O` was tested, and the cytotoxicity call was “inactive”. In the case of `NC(=O)NCC#Cc1ccc2c(c1)[C@]1(C(=O)N2)[C@H](c2ccc(OCCO)cc2)N2[C@H](c3ccccc3)[C@H](c3ccccc3)OC(=O)[C@H]2[C@@H]1C(N)=O`, the cytotoxicity call is reported as “inactive”. In the case of `O=C(CCCCCCC(=O)Nc1ccc([C@@H]2O[C@H](CSc3ccncc3)C[C@H](c3ccccc3)O2)cc1)NO`, the cytotoxicity call is reported as “inactive”. `COCC(=O)Nc1ccc2c(c1)C(=O)N(C)[C@@H]1CC[C@@H](CC(=O)NCc3ccc(OC)cc3)O[C@@H]1CO2` was tested, and the cytotoxicity call was “inactive”.
